The text below walks through data of PubChem BioAssay (EPA / NIEHS).

The target of assay [1] is Cellular tumor antigen p53 (Homo sapiens) (UniProt P04637). Put plainly: TOX21_p53_BLA_p2_ratio: Tox21 HCT-116 p53 Agonism Beta-lactamase Assay, Ratio, Phase 2 (AID 2283592). The method in brief: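 HCT116 cells carrying a p53-responsive beta-lactamase reporter were plated, incubated 5 h at 37C, then dosed with compounds in DMSO (217-fold dilution) for 16 h. CCF4-AM substrate was added for 2 h at room temperature; the 460/530 nm emission ratio gave gain-of-signal activity relative to DMSO.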
Sequence of Cellular tumor antigen p53 (Homo sapiens) (P04637 whole entry, looked up): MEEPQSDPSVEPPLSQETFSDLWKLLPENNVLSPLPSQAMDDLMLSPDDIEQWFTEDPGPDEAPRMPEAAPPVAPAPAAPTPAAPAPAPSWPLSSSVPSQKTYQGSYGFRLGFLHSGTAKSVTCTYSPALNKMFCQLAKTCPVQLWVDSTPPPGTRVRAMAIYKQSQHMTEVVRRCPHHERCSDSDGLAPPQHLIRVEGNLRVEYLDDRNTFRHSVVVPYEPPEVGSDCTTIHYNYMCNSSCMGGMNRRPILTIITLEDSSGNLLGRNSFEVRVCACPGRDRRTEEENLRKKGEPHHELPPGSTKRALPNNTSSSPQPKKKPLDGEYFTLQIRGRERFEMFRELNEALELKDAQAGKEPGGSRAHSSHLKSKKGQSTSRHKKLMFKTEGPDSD

A short description of assay [2]: TOX21_p53_BLA_p3_viability: Viability Assessment in the Tox21 HCT-116 p53 Agonism Beta-lactamase Assay, Phase 3 (AID 2283593).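 Further: cells exposed to compound for 16 h before reading.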 The method in brief: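 Cellular ATP was quantified by CellTiter-Glo luminescence, read after 30 min at room temperature. Beforehand, HCT116 cells (4000/well) received compound 5 h post-seeding, 217-fold diluted from DMSO, then incubated 16 h at 37C.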

In assay [3] the target is Cellular tumor antigen p53 (Homo sapiens) (UniProt P04637). Put plainly: TOX21_p53_BLA_p3_ratio: Tox21 HCT-116 p53 Agonism Beta-lactamase Assay, Ratio, Phase 3 (AID 2283596). In short, it runs like this: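 HCT116 p53-bla cells (4000/well) given compound in DMSO (217-fold dilution) after 5 h, incubated 16 h at 37C. CCF4-AM substrate 2 h at room temperature; 460/530 nm emission ratio, gain fitted against DMSO.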

Assay [4] in a line: TOX21_p53_BLA_p4_viability: Viability Assessment in the Tox21 HCT-116 p53 Agonism Beta-lactamase Assay, Phase 4 (AID 2283597).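 Further: hits lower the luminescence signal meaning cytotoxicity.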 The method in brief: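 HCT116 p53-bla cells (4000/well) rested 5 h at 37C, then received compounds in DMSO (217-fold dilution) for 16 h at 37C, 5% CO2. CellTiter-Glo was added after the CCF4-AM read, and luminescence was read after 30 min at room temperature.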

For assay [5], the target named is Cellular tumor antigen p53 (Homo sapiens) (UniProt P04637). Description: TOX21_p53_BLA_p5_ratio: Tox21 HCT-116 p53 Agonism Beta-lactamase Assay, Ratio, Phase 5 (AID 2283599). In short, it runs like this:
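Beta-lactamase reporter ratio (blue 460 nm over green 530 nm, 405 nm excitation) after 2 h CCF4-AM loading, in HCT-116 cells exposed 16 h at 37 C to compounds pinned at 217-fold dilution. Increases relative to DMSO baseline scored.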

Assay [6] can be described thus: TOX21_p53_BLA_p5_viability: Viability Assessment in the Tox21 HCT-116 p53 Agonism Beta-lactamase Assay, Phase 5 (AID 2283600). In short, it runs like this: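 Cells were plated at 4000/well, rested 5 h at 37C, then given compounds in DMSO (217-fold dilution) for 16 h at 37C, 5% CO2. Following the CCF4-AM beta-lactamase read, CellTiter-Glo was added and luminescence was read after 30 min at room temperature.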

Assay [7] addresses Cellular tumor antigen p53 (Homo sapiens) (UniProt P04637). Put plainly: TOX21_p53_BLA_p4_ratio: Tox21 HCT-116 p53 Agonism Beta-lactamase Assay, Ratio, Phase 4 (AID 2283601). The method in brief: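 Signal is the blue/green (460nm/530nm) ratio of cleaved versus uncleaved CCF4-AM substrate, read after 2 h substrate loading. Cells were HCT116 carrying the p53-responsive beta-lactamase reporter, dosed 16 h at 37C, 5% CO2; CellTiter-Glo measured in parallel.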

Each structure is given as a SMILES string. Results filed as inconclusive are left out. Calls of active or inactive are those of the source. How the source made its calls: active means hit-call score of the fitted dose curve at least 0.9, where 1 is the maximum; inconclusive means response in the unintended direction; inactive means score below 0.9.

For `CC(C)[C@H](N)C(=O)OCCOCn1cnc2c(=O)[nH]c(N)nc21`, the result in assay [1], in assay [2], in assay [3] and in assay [4] was inactive.
As to `CC(C)[C@@H](C)/C=C/[C@@H](C)[C@H]1CC[C@H]2/C(=C/C=C3\C[C@@H](O)CC[C@@H]3C)CCC[C@]12C`, the result in assay [1], in assay [2], in assay [3] and in assay [4] was inactive.
Turning to `CC1=C(C=O)C(C)(C)CC=C1`, the result in assay [1], in assay [2], in assay [3], in assay [4] and in assay [5] was inactive.
Take `c1cnc2c(n1)CCCC2`: the outcome in assay [1], in assay [2], in assay [3], in assay [4] and in assay [5] was inactive.
As for `O=C1NCCN1`, the outcome in assay [1], in assay [2], in assay [3] and in assay [4] was inactive.
`COc1ccc2cc(CCC(C)=O)ccc2c1`: the result in assay [1], in assay [2], in assay [3], in assay [4], in assay [5] and in assay [6] was inactive.
On to `CCC[C@@H]1C[C@@H](C(=O)N[C@@H]([C@H]2O[C@H](SC)[C@H](OP(=O)(O)O)[C@@H](O)[C@H]2O)[C@H](C)Cl)N(C)C1`, for which the result in assay [1], in assay [2], in assay [3], in assay [4], in assay [5] and in assay [6] was inactive. Moreover, the result in assay [7] was inactive.
Regarding `Cc1cc(S(=O)(=O)O)c(N)cc1Cl`, the outcome in assay [1], in assay [2], in assay [3], in assay [4], in assay [5] and in assay [6] was inactive. Moreover, the outcome in assay [7] was inactive.
On to `CCCCOc1cc(C(=O)OCCN(CC)CC)ccc1N`, for which the result in assay [1], in assay [2], in assay [3], in assay [4] and in assay [5] was inactive.
`SC1CCCCC1`: the result in assay [1], in assay [2], in assay [3], in assay [4], in assay [5] and in assay [6] was inactive. Also, the outcome in assay [7] was inactive.
In the case of `CCN1CC(CCN2CCOCC2)C(c2ccccc2)(c2ccccc2)C1=O` (stereo not drawn), the result in assay [1], in assay [2], in assay [3], in assay [4] and in assay [5] was inactive.
For the compound `CC(C)COC(=O)c1ccc(O)cc1`, the result in assay [1], in assay [2], in assay [3], in assay [4], in assay [5] and in assay [6] was inactive. In addition, in assay [7], the result was inactive.
On to `CCOC(=O)CS`, for which the result in assay [1], in assay [2], in assay [3], in assay [4], in assay [5] and in assay [6] was inactive. Also, the outcome in assay [7] was inactive.
Consider `CC[C@@]1(O)C(=O)OCc2c1cc1n(c2=O)Cc2cc3c([N+](=O)[O-])cccc3nc2-1`, for which the AC50 (usually the midpoint of the concentration-response curve, whichever way the signal moves) in assay [1] was 124 nM (active); in assay [2], 685 nM (active); in assay [3], 172 nM (active); in assay [4], 654 nM (active); in assay [5], 166 nM (active); in assay [7] it was 166 nM (active). Besides, the compound was called inactive in assay [6].
On to `NC(=O)c1cccc([N+](=O)[O-])c1`, for which the result in assay [1], in assay [2], in assay [3], in assay [4], in assay [5] and in assay [6] was inactive.
As to `COc1ccc2c(=O)c(C)c(-c3ccccc3)oc2c1CN(C)C`, the outcome in assay [1], in assay [2], in assay [3], in assay [4] and in assay [5] was inactive.
For `CO[C@@H]1[C@@H](O[C@@H]2O[C@H](C)[C@@H](O[C@H]3C[C@](C)(O)[C@@H](O)[C@H](C)O3)[C@H](N(C)C)[C@H]2O)[C@H](CC=O)C[C@@H](C)[C@H](O[C@H]2CC[C@H](N(C)C)[C@@H](C)O2)/C=C\C=C\C[C@@H](C)OC(=O)C[C@H]1O`, the result in assay [1], in assay [2], in assay [3], in assay [4] and in assay [5] was inactive.
For the compound `Cc1ccc(C(=O)C(C)CN2CCCCC2)cc1` (stereo not drawn), the result in assay [1], in assay [2], in assay [3], in assay [4], in assay [5] and in assay [6] was inactive. Also, the outcome in assay [7] was inactive.
Consider `CCCCNC1CC(C)(C)NC(C)(C)C1`, for which the outcome in assay [1], in assay [2], in assay [3], in assay [4] and in assay [5] was inactive.
With `CC1=NS(=O)(=O)c2cc(Cl)ccc2N1`, the result in assay [1], in assay [2], in assay [3], in assay [4] and in assay [5] was inactive.
As for `Nc1nnnn1-c1ccccc1`, the result in assay [1], in assay [2], in assay [3], in assay [4], in assay [5] and in assay [6] was inactive.
`O=C(O)CN1C(=O)c2cccc3cccc(c23)C1=O`: the result in assay [1], in assay [2], in assay [3], in assay [4] and in assay [5] was inactive.
As to `CC(=O)N(CC(O)CO)c1c(I)c(C(=O)NCC(O)CO)c(I)c(C(=O)NCC(O)CO)c1I` (stereo not drawn), the outcome in assay [1], in assay [2], in assay [3] and in assay [4] was inactive.
Turning to `c1ccc2sc(SN3CCOCC3)nc2c1`, the outcome in assay [1], in assay [2], in assay [3], in assay [4], in assay [5] and in assay [6] was inactive.
As for `COc1cc2c(cc1N)oc1ccccc12`, the result in assay [1], in assay [2], in assay [3], in assay [4], in assay [5] and in assay [6] was inactive. Also, in assay [7], the AC50 is 66100 nM (active).
Take `CCCC(=O)N1CCCN(c2nc(N)c3cc(OC)c(OC)cc3n2)CC1`: the result in assay [1], in assay [2], in assay [3], in assay [4], in assay [5] and in assay [6] was inactive. Moreover, the outcome in assay [7] was inactive.
